Results: PubChem BioAssay AID1159580 (chemical genetic matrix, 2015)
Values joined by “and” are separate entries in the source; they are usually repeats but may differ in a detail not shown here. Identical values can stand only once. About 2,000 (36%) of roughly 5,500 compounds were called active. Roughly 18% stayed inconclusive and do not appear here. Rule as the data show it: active = normalized growth mostly below about 0.91 (no sharp cut-off); inconclusive = no clear call, values can overlap the other calls; inactive = mostly above about 0.92. The list shows a part of the results.

Experiment: chemical genetic growth profiling, strain panel (AID 1159580);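 also: tested at 20 µM; growth read once vehicle control cultures reached saturation at 30 °C; 1 = growth at the plate median or of vehicle wells; lower values mean less growth of the strain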
Conditions: S. cerevisiae deletion strains, growth OD

Measured: normalized growth

CCCCOc1ccc(OCCCN2CCOCC2)cc1
inactive: locus YAL013W, strain DEP1, stronger effect = lower value 0.994 | locus YAL030W, strain snc1, stronger effect = lower value 0.988 | locus YBL061C, strain skt5, stronger effect = lower value 0.955 | locus YBR009C, strain hhf1, stronger effect = lower value 0.96 | locus YBR023C, strain chs3, stronger effect = lower value 0.946 | locus YBR171W, strain sec66, stronger effect = lower value 0.942 | locus YBR229C, strain ROT2, stronger effect = lower value 1 | locus YBR231C, strain swc5, stronger effect = lower value 0.935 | locus YCL011C, strain gbp2, stronger effect = lower value 0.966 | locus YCL016C, strain dcc1, stronger effect = lower value 0.928 | locus YCL029C, strain bik1, stronger effect = lower value 0.938 | locus YCL069W, strain vba3, stronger effect = lower value 0.995 | locus YCR088W, strain abp1, stronger effect = lower value 0.997 | locus YDL005C, strain med2, stronger effect = lower value 1 | locus YDL040C, strain nat1, stronger effect = lower value 0.987 | locus YDL074C, strain BRE1, stronger effect = lower value 0.841 | locus YDL101C, strain DUN1, stronger effect = lower value 0.963 | locus YDL185W, strain tfp1, stronger effect = lower value 0.979 | locus YDR001C, strain nth1, stronger effect = lower value 0.983 | locus YDR137W, strain rgp1, stronger effect = lower value 0.913 | locus YDR150W, strain NUM1, stronger effect = lower value 0.984 | locus YDR159W, strain sac3, stronger effect = lower value 0.943 | locus YDR162C, strain NBP2, stronger effect = lower value 0.952 | locus YDR297W, strain sur2, stronger effect = lower value 0.968 | locus YDR334W, strain swr1, stronger effect = lower value 0.947 | locus YDR392W, strain spt3, stronger effect = lower value 0.868 | locus YEL003W, strain gim4, stronger effect = lower value 0.918 | locus YEL037C, strain rad23, stronger effect = lower value 0.98 | locus YEL061C, strain CIN8 (second series), stronger effect = lower value 0.973 | locus YEL061C, strain CIN8, stronger effect = lower value 0.931 | locus YER016W, strain bim1, stronger effect = lower value 0.983 | locus YER110C, stronger effect = lower value 0.922 | locus YER111C, strain swi4, stronger effect = lower value 0.962 | locus YER155C, strain BEM2, stronger effect = lower value 1.04 | locus YGL078C, strain dbp3, stronger effect = lower value 0.966 | locus YGL167C, strain pmr1, stronger effect = lower value 0.966 | locus YGL173C, strain kem1, stronger effect = lower value 0.929 | locus YGL227W, strain vid30, stronger effect = lower value 0.966 | locus YGL240W, strain doc1, stronger effect = lower value 0.965 | locus YGL253W, strain hxk2, stronger effect = lower value 0.94 | locus YHR027C, strain rpn1, stronger effect = lower value 0.953 | locus YHR079C, strain IRE1 (second series), stronger effect = lower value 0.93 | locus YHR079C, strain IRE1, stronger effect = lower value 0.979 | locus YHR094C, strain hxt1, stronger effect = lower value 0.997 | locus YHR129C, strain ARP1, stronger effect = lower value 0.99 | locus YHR200W, strain rpn10, stronger effect = lower value 0.961 | locus YIL073C, strain SPO22, stronger effect = lower value 0.804 | locus YIL125W, strain kgd1, stronger effect = lower value 1 | locus YIR030C, strain dcg1, stronger effect = lower value 0.976 | locus YJL092W, strain hpr5, stronger effect = lower value 0.992 | locus YJL095W, strain BCK1 (second series), stronger effect = lower value 0.962 | locus YJL115W, strain asf1, stronger effect = lower value 0.954 | locus YJL134W, strain LCB3, stronger effect = lower value 0.999 | locus YJL154C, strain vps35, stronger effect = lower value 0.995 | locus YJL164C, strain tpk1, stronger effect = lower value 0.918 | locus YJL168C, strain set2, stronger effect = lower value 0.976 | locus YJL187C, strain SWE1, stronger effect = lower value 0.957 | locus YJR043C, strain POL32, stronger effect = lower value 0.934 | locus YJR066W, strain TOR1, stronger effect = lower value 0.884
0.911 (active) and 0.965 (inactive): locus YHR030C, strain SLT2, stronger effect = lower value
active: locus YAL021C, strain ccr4, stronger effect = lower value 0.829 | locus YAL026C, strain drs2, stronger effect = lower value 0.0964 | locus YBR021W, strain FUR4, stronger effect = lower value 1.16 [resistant] | locus YBR279W, strain paf1, stronger effect = lower value 0.918 | locus YDL035C, strain GPR1, stronger effect = lower value 0.855 | locus YDL134C, strain PPH21, stronger effect = lower value 0.823 | locus YDL192W, strain arf1, stronger effect = lower value 0.893 | locus YDR069C, strain doa4, stronger effect = lower value 0.883 | locus YDR101C, strain arx1, stronger effect = lower value 0.916 | locus YDR195W, strain ref2 1.21 [resistant] | locus YDR318W, strain mcm21, stronger effect = lower value 0.884 | locus YDR335W, strain msn5, stronger effect = lower value 0.904 | locus YDR388W, stronger effect = lower value 0.9 | locus YDR502C, strain sam2, stronger effect = lower value 0.872 | locus YER015W, strain faa2, stronger effect = lower value 0.925 | locus YER155C, strain BEM2 (second series), stronger effect = lower value 0.407 | locus YER167W, strain BCK2, stronger effect = lower value 0.838 | locus YFR010W, strain ubp6, stronger effect = lower value 0.884 | locus YGL086W, strain mad1, stronger effect = lower value 0.906 | locus YGL248W, strain PDE1, stronger effect = lower value 0.863 | locus YGR078C, strain PAC10, stronger effect = lower value 0.828 | locus YGR135W, strain pre9, stronger effect = lower value 0.784 | locus YGR229C, strain SMI1, stronger effect = lower value 0.598 | locus YGR252W, strain gcn5, stronger effect = lower value 0.588 | locus YHR013C, strain ard1, stronger effect = lower value 0.799 | locus YHR142W, strain chs7, stronger effect = lower value 0.817 | locus YIL066C, strain RNR3, stronger effect = lower value 0.719 | locus YJL129C, strain trk1, stronger effect = lower value 0.805 | locus YJL166W, strain qcr8, stronger effect = lower value 0.89 | locus YJL187C, strain SWE1 (second series), stronger effect = lower value 0.855
0.653 (active) and 0.972 (inactive): locus YJL095W, strain BCK1, stronger effect = lower value
